Measurements as given in PubChem BioAssay AID1117319 (Southern Research Institute, 2015).
Hit rate of the full screen: of about 260,000 compounds, about 1,500 (0.58%) were called active. Another 5% or so got no clear call; they are omitted.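 How the source made its calls: active means inhibition above a set limit at one or more doses, reproduced on every date tested; inconclusive means results disagree between test dates, or hit never tested in dose response; inactive means the rest.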 Only a sample is shown. Potency and affinity values are given separately.

The compounds below were run against Virion infectivity factor (Human immunodeficiency virus type 1 group M subtype B (isolate BH10)) + Virion infectivity factor (Human immunodeficiency virus type 1 group M subtype B (isolate BRU/LAI)) + Virion infectivity factor (Human immunodeficiency virus type 1 group M subtype B (isolate PCV12)) + Virion infectivity factor (Human immunodeficiency virus type 1 group M subtype B (isolate HXB2)) + DNA dC->dU-editing enzyme APOBEC-3G (Homo sapiens) (UniProt P69720+P69721+P69722+P69723+Q9HC16) (assay: inhibitors of Vif binding to APOBEC3G peptide, primary screen, biochemical, TR-FRET, GST-Vif 1-94, biotin-A3G peptide, dose response retest (AID 1117319;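 further: Vif residues 1-94 fused to GST binding biotinylated APOBEC3G peptide 110-148; 0% = full assay without inhibitor and 100% = GST in place of GST-Vif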)). Conditions: active compounds read high.

inhibition, inactive:
CC1(C)CC(=O)C2=C(C1)OC(N)=C(C#N)C2c1ccccc1 (configuration not stated) 3.85%
N#CC1(Nc2ccc([N+](=O)[O-])cc2)CCCC1 10.3%
CCOC(=O)C1=C(COC(=O)/C=C/c2ccc(C)o2)NC(=O)NC1C (configuration not stated) -5.28%
CCOC(=O)C1=C(COC(=O)/C=C/c2ccc(Cl)cc2)NC(=O)NC1C (configuration not stated) 2.25%
O=C(O)/C=C/c1ccccc1Oc1ccccc1 -6.82%
Cc1ccc(N=C2NC(=O)/C(=C/c3cccn3C)S2)cc1C -3.5%
COc1ccc(CCNc2cc(C)nc3c(-c4ccccc4OC)cnn23)cc1OC 3.45%
CC(C)(CO)CN1CCC(n2nccc2NC(=O)C2CCCC2)CC1 -9.4%
CCNC(=O)N1c2ccc(OC)cc2C(C)=CC1(C)C 18.1%
COc1ccc2c(c1)C(C)=CC(C)(C)N2C(=O)Nc1ccccc1 1.41%
COc1cccc(C(C#N)N2CCOCC2)c1 (configuration not stated) -0.56%
C/C(=N\NC(=O)CCc1ccc(S(=O)(=O)N2CCOCC2)cc1)c1ccc(OC(F)F)cc1 18.9%
CC(NC(=O)c1ccc(Cn2cc([N+](=O)[O-])cn2)cc1)c1ccccc1 (configuration not stated) -7.96%
O=C1C(Cl)=C(N2CCCCCC2)C(=O)N1c1ccccc1 4.82%
O=C1C(Cl)=C(N2CCOCC2)C(=O)N1c1ccc(Br)cc1 12.4%
CCOc1ccccc1C(=O)NC(C(=O)OCC(=O)NNC(=O)c1cccs1)C(C)C (configuration not stated) -2.67%
Cc1cc(NN)nc2ccc(Cl)cc12 21%
O=C(Cc1csc(Nc2nc(=S)[nH]c3ccccc23)n1)NCc1ccc(Cl)cc1 3.88%
Cc1cc(SCc2ccc(C(F)(F)F)cc2)nc(=O)[nH]1 4.23%
Cc1cccc(-c2cc3nc4c(c(NCc5ccco5)n3n2)CCCC4)c1 3.78%
Clc1cccc(-c2cc3nc4c(c(NCc5ccco5)n3n2)CCCC4)c1 -4.82%
Brc1ccc(CSc2nnc(-c3ccco3)o2)cc1 -2.39%
c1coc(-c2nnc(SCc3cn4ccccc4n3)o2)c1 2.16%
COc1ccc(-c2c(C)n([O-])c(C)c(-c3ccccc3)[n+]2=O)cc1OC -6.67%
Cc1cccc(OCc2nnc(SCC(=O)Nc3ccc(C)c(Cl)c3)o2)c1 -12%
Cc1cc(C)cc(NC(=O)CN(C)CC(=O)N(CC(C)C)c2c(N)n(CC(C)C)c(=O)[nH]c2=O)c1 1.78%
O=C(O)c1ccccc1Nc1ccccc1C(=O)O 5.44%
COc1cc(-c2ccc(NC(C)=O)c(OC)c2)ccc1NC(C)=O 1.06%
CCOc1cc(-n2nc(C)c(C#N)c2N)nc(SC)n1 -1.98%
COc1cccc(/C=C2\CCCCC2=O)c1 8.63%
CC(NC(=O)C12CC3CC(C1)CC(n1cncn1)(C3)C2)C12CC3CC(CC(C3)C1)C2 (configuration not stated) -7.08%
O=C(COC(=O)CCC(=O)N1CCOCC1)Nc1ccc(Br)cc1Br 3.75%
O=C(C1CCCN1S(=O)(=O)c1ccc(Cl)cc1)N1CCCCC1 (configuration not stated) -2.58%
CN1CCN(c2ccc(C(=O)c3ccc(F)cc3)cc2)CC1 -7.54%
O=C(O)c1ccc(N2CCCCC2)cc1 8.04%
O=Cc1ccc(N2CCCCC2)cc1 -6%
Nc1ccc(N2CCN(c3ccc(Cl)c(Cl)c3)CC2)cc1 22.2%
CCn1c(SCC(=O)NC2CC2)nnc1-c1ccccc1 -1.91%
COc1ccc(CNC(=O)c2ccccc2NS(C)(=O)=O)cc1 1.78%
C=C(C)CNC(=S)NNC(=O)c1ccncc1 -3.17%
Cc1cc(C)c(S(=O)(=O)NCCc2ccncc2)c(C)c1 -0.3%
CC(NC(N)=O)C(=O)Nc1ccc(Cl)c(S(=O)(=O)Nc2ccc(Br)cc2)c1 (configuration not stated) 10.3%
CCOc1ccc(S(=O)(=O)n2ccc(C)n2)cc1 -9.61%
CCOc1ccc(NC(=O)NC2CCOC(C)(C)C2)cc1 (configuration not stated) 22%
CCOc1ccc(NCCC#N)cc1 -2.11%
Cc1ccc(C)c(NC(=O)CSc2nc3c(c(=O)n2C)SC(C)C3)c1 (configuration not stated) 8.15%
Cc1cc(C)c(NC(=O)CSc2nc3c(c(=O)n2C)SC(C)C3)c(C)c1 (configuration not stated) 3.57%
CCC(C)N(NC(C)=O)c1nc(Cl)nc(NC(C)(C)C)n1 (configuration not stated) 7.21%
COc1ccc(/C=N/NC(=O)CN(C2=NS(=O)(=O)c3ccccc32)c2ccccc2)cc1 22.5%
CCOC(=O)C1(Cc2cccc(OC)c2)CCN(Cc2ccc(C)s2)CC1 11.4%
Cc1cc(C(C)(C)C)c(O)c(C(C)(C)C)c1 17.9%
Cc1ccc(O)c(Cc2cc(C)cc(Cc3cc(C)ccc3O)c2O)c1 -3.64%
COc1ccc(OC)c(-c2[nH]nc3c2C(c2ccco2)C(C#N)=C(N)O3)c1 (configuration not stated) 17.4%
CC(=O)Nc1ccc(S(=O)(=O)Nc2nc3ccc([N+](=O)[O-])cc3s2)cc1 0.77%
COc1ccc(-c2cc(C(=O)NCC3CCCO3)c3ccccc3n2)cc1 (configuration not stated) -7.4%
O=C(NC1CC1)c1cc(-c2ccccn2)nc2ccccc12 -3.96%
O=C(Nc1cccc(S(=O)(=O)NC2=NCCC2)c1)c1cc(-c2ccco2)nc2ccccc12 -0.28%
O=C(NCC1CCCO1)c1cc(-c2ccncc2)nc2ccccc12 (configuration not stated) -2.45%
O=C(Nc1cccc(S(=O)(=O)NC2=NCCC2)c1)c1cc(-c2ccccn2)nc2ccccc12 -2.06%
O=C(NNC(=O)c1cc(-c2ccco2)nc2ccccc12)c1ccccc1 14%
CN(CCc1ccccn1)S(=O)(=O)c1ccc(F)cc1 1.96%
Cc1cc2c(Nc3ccc(O)cc3)ncnc2s1 -0.33%
